Bioassay records (PubChem BioAssay)
This is a sample that favours compounds with a hit; in the whole collection about 4.3% have one here.
Wnt bcat act = Wnt/beta-catenin pathway activators, primary screen, cell-based, plate reader, single point; Wnt/beta-catenin reporter cell assay, activator; activation, % at 9.35 µM; 300,000 tested, 1.2% active; AID 743398, 2014; in the data active = activation above about 30%, passing the limit was not always enough; inconclusive = no clear call, values can overlap the other calls;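 note: 0% = neutral control wells and 100% = positive control wells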
SMARCA2 activ = SMARCA2 (BRM) function activators, primary screen, cell-based, luminescence, high throughput | MG213 cells, MMTV-luciferase reporter, dexamethasone, overnight | activation, % at 9.1 µM | 370,000 tested, 1% active | AID 652017, 2013; in the data active = activation above about 7.8%;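 note: 0% = vehicle wells and 100% = reference activator wells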
HSF1 activator = HSF-1 activators, primary screen, NIH3T3-HGL cells, MG132 stress, luminescence, single point. activation, % at 9 µM. NIH3T3-HGL HSF-1 luciferase reporter, 8 h; 100% = twice DMSO control signal. 300,000 tested, 1.7% active. AID 504408, 2011;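 active = mean replicate activation of at least 50% with a set share of replicates each reaching 50%; inconclusive = only one of those two conditions met; inactive = mean below 50% and too few replicates reaching it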;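 note: 0% = median of the neutral control wells and 100% = twice that signal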
HSF1 inh = HSF1 inhibitors in luciferase reporter cells, primary screen, cell-based, NIH3T3, luminescence | NIH3T3-HGL HSE-luciferase, MG132-induced, luminescence 8 h; stronger effect = lower value | activity change, negative = inhibition, % at 7.5 µM (by protocol) | 300,000 tested, 0.77% active | AID 2098, 2009;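 active = more than half of replicate wells show activity change below -50%, luminescence cut by over half; inconclusive = some wells, but at most half, below -50%; inactive = no replicate well below -50%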;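 note: luciferase reports HSF-1 transcriptional activity via heat shock element; 0% = median of DMSO wells and -100% = zero luminescence signal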
esBAF inh = Bmi1 luciferase reporter increase in mESCs, primary screen, esBAF inhibitor project, mouse ES cells, Bmi1 luciferase knock-in, single point; reporter increase, % at 12.5 µM; AID 602393, 2012; 24 h; 100% = twice the neutral-well signal; 350,000 tested, 2% active; in the data active = activation above about 40%; inconclusive = no clear call, values can overlap the other calls;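 note: 0% = median of the plate's neutral control wells and 100% = double that signal; a rise in the Bmi1 reporter signal indicates esBAF inhibition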
MITF TRPM1 HTS = activators of MITF-driven TRPM1 promoter reporter, primary screen, cell-based, SK-MEL-5, luciferase, single point; SK-MEL-5 TRPM1-promoter luciferase, 24 h; % of positive control, neutral wells = 0; activation, % at 12.5 µM; 300,000 tested, 0.75% active;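 active = mean activation of at least 80% with every replicate also reaching 80%; inconclusive = mean reaches 80% but some replicate falls short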;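 note: 0% = neutral control wells and 100% = parthenolide positive control wells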
Active calls of the source: *; ? = inconclusive; / = no result given.

SMILES | Wnt bcat act | SMARCA2 activ | HSF1 activator | HSF1 inh | esBAF inh | MITF TRPM1 HTS
O=c1cc(-c2cccc(F)c2)oc2ccccc12 | -1.4 | 2.0 | / | / | 51.2* | 30.4
COc1ccc(CN(CC2CCC(C(=O)O)CC2)C(=S)Nc2cc(Cl)ccc2OC)cc1 (stereo not given) | 4.9 | -3.5 | 337.3* | 265.9 | / | 8.4
O=C(OCC(=O)N1CCC(Cc2ccccc2)CC1)c1ccccc1NCCO | -3.6 | 0.2 | 35.7 | 5.6 | / | 11.4
OC[C@@H]1CC[C@@H](Cc2ccc(-c3ccccc3)cc2)O1 | 29.2 | 3.9 | / | / | 68.2* | 6.0
CNC[C@@H]1OCCCC[C@H](C)Oc2ccc(NS(=O)(=O)c3c(C)noc3C)cc2C(=O)N([C@@H](C)CO)C[C@H]1C | / | / | / | / | -0.3 | /
O=C(Nc1ccc([N+](=O)[O-])cc1)C1C(c2ccccc2)=C1c1ccccc1 | -2.5 | -3.3 | 178.3* | 165.2 | / | -9.3
O=C(N[C@@H]1C=C[C@@H](CC(=O)N2CCc3ccccc3C2)O[C@@H]1CO)C1CCC1 | / | / | / | / | -2.9 | /
COc1ccccc1Cn1c(C(C)C)nc2ccccc21 | -0.8 | 2.5 | -0.4 | -3.5 | / | /
NC(=O)c1ccccc1NC(=O)c1ccc2c(c1)OCO2 | 42.2* | 6.8 | 34.3 | 13.6 | 37.7 | /
N#CC(=C1CCCC1)c1nc(-c2ccccc2O)cs1 | / | / | 19.8 | 22.4 | / | 67.5
Cc1ccc(NC(=S)c2ccc3ccccc3n2)c(C)c1 | 28.2 | 3.2 | -13.0 | -9.3 | 53.0* | 25.2
O=C(C1=C(O)C(=O)N(c2nc3ccc(Cl)cc3s2)C1c1ccco1)c1ccco1 (stereo not given) | 32.6* | -2.0 | / | / | ? | -13.9
CCOC(=O)N/N=C/C(Cl)=C/c1ccccc1 | 15.9 | 2.4 | 16.1 | 2.5 | 56.0* | 74.8
Nc1ccccc1SC1CC(=O)N(c2ccc3c(c2)OCCO3)C1=O (stereo not given) | 35.0* | 3.1 | 46.6 | 9.5 | / | /
O=C(Nc1cc2c(cc1Br)OCCCO2)c1cccnc1 | 5.3 | 4.1 | -5.6 | 2.9 | -3.6 | 10.1
O=C(CCCN1CCOCC1)c1ccc2c(c1)OCCO2 | / | 4.2 | 22.8 | 7.9 | 50.0* | 34.5
C[C@H](CO)N1C[C@H](C)[C@@H](CN(C)Cc2ccc(Oc3ccccc3)cc2)Oc2ccc(NC(=O)CCC(F)(F)F)cc2CC1=O | / | / | / | / | -2.1 | /
COc1ccc(NC(=O)N(C)C[C@H]2Oc3ccc(NS(=O)(=O)c4ccc(F)cc4)cc3CC(=O)N([C@@H](C)CO)C[C@H]2C)cc1 | / | / | / | / | 4.7 | /
CCCN1C[C@@H](C)[C@@H](OC)CN(C)C(=O)c2ccc(NC(=O)c3ccc(F)cc3)cc2OC[C@H]1C | / | / | / | / | -0.6 | /
COc1ccc(C(=O)COC(=O)c2cccnc2SC)cc1 | 3.9 | 2.0 | 67.8* | 56.7 | / | 6.5
CCn1nc([N+](=O)[O-])c(C(C#N)c2nc3cc(C(F)(F)F)ccc3s2)c(Cl)c1=O (stereo not given) | -1.0 | -2.0 | 64.1* | 56.5 | -12.1 | -23.9
CC(C)(C)c1ccc(/C=N/NC(=S)NC2CCCCC2)cc1 | -2.8 | -4.4 | 55.8* | 23.7 | / | 0.5
O=C(C[C@H]1C[C@H]2c3cc(NC(=O)NC4CCCC4)ccc3O[C@H]2[C@H](CO)O1)NCc1ccc2c(c1)OCO2 | / | / | / | / | 2.7 | /
COc1ccc(-c2ccc3ccccc3n2)cc1OC | 31.4* | 6.0 | 48.2 | 23.8 | / | 99.7*
C[C@@H]1CN([C@H](C)CO)C(=O)Cc2cc(NS(C)(=O)=O)ccc2O[C@@H]1CN(C)S(=O)(=O)c1cn(C)cn1 | / | / | / | / | 5.9 | /
SMILES | Wnt bcat act | SMARCA2 activ | HSF1 activator | HSF1 inh | esBAF inh | MITF TRPM1 HTS
C[C@@H]1CN([C@H](C)CO)C(=O)c2cccc(NS(C)(=O)=O)c2O[C@@H]1CN(C)CC1CCCCC1 | / | / | / | / | 1.1 | /
Cc1cc(=O)[nH]c(-n2ncc(C#N)c2N)n1 | -0.2 | -3.6 | 69.5* | 26.8 | -1.0 | 1.9
C[C@@H]1CCCCO[C@H](CN(C)CC2CCCCC2)[C@H](C)CN([C@H](C)CO)C(=O)c2cc(NS(C)(=O)=O)ccc2O1 | / | / | / | / | -0.6 | /
CC1CC(=O)Nc2cc([N+](=O)[O-])ccc2N1 (stereo not given) | -2.7 | -3.9 | -91.5 | -89.1* | 3.4 | 14.0
C[C@@H]1CN([C@H](C)CO)C(=O)Cc2cc(NC(=O)CCC(F)(F)F)ccc2O[C@H]1CN(C)C(=O)NC1CCCCC1 | / | / | / | / | -2.2 | /
CCOc1ccc(OCc2cccc(C(=O)N3CCCC3)c2)cc1 | / | 4.2 | -60.1 | -50.9* | -12.4 | -28.0
COc1ccccc1N1CCN(C(=O)C(CC(C)C)NC(=O)C2CCCCC2)CC1 (stereo not given) | -3.1 | -2.2 | 55.2* | 18.1 | -3.3 | -7.1
COc1ccccc1NC(=O)N[C@H]1CC[C@H](CC(=O)N[C@@H](C)c2ccccc2)O[C@@H]1CO | / | / | / | / | 8.6 | /
CC1(C)CN=c2s/c(=C\c3ccc(Cl)cc3)c(=O)n2C1 | -0.9 | -1.3 | -17.9 | -8.9 | 12.9 | 117.1*
O=C(NCC(F)(F)F)[C@@H]1[C@@H](CO)[C@@H]2Cn3c(cccc3=O)[C@H]1N2C(=O)C1CCC1 | / | / | / | / | 0.1 | /
CCOc1ccc(/C=C2\SC(N3CCCCC3)=NC2=O)cc1 | 0.7 | -2.8 | 12.3 | 0.8 | 18.4 | 45.2
C[C@H]1CN([C@@H](C)CO)C(=O)c2cc(C#CC3CCCC3)cnc2O[C@@H]1CN(C)S(=O)(=O)c1cccc(F)c1 | / | / | / | / | 3.7 | /
COC(=O)C[C@H]1C[C@H]2c3cc(NS(C)(=O)=O)ccc3O[C@H]2[C@H](CO)O1 | / | / | / | / | 0.5 | /
COc1cccc(S(=O)(=O)N[C@H]2CC[C@H](CC(=O)NCc3ccc(Cl)cc3)O[C@@H]2CO)c1 | / | / | / | / | -5.1 | /
N#C/C(=C\C=C\c1ccccc1[N+](=O)[O-])C(=O)NCc1ccccc1 | 2.5 | 2.3 | 94.2* | 56.1 | 9.1 | -70.1
Cc1occc1C(=O)N/N=C/C=C/c1ccc(N(C)C)cc1 | 10.7 | 7.6 | 5.6 | 8.4 | 61.5* | 48.0
COc1ccc(Nc2nc(CC(C)=O)ns2)cc1 | / | 2.8 | 20.7 | 4.7 | 56.9* | 40.3
Fc1ccc(-c2csc3ncnc(N4CCN(Cc5ccccc5)CC4)c23)cc1 | -3.0 | 1.0 | -4.1 | 3.7 | -0.1 | 0.8
CO[C@H]1CN(C)C(=O)c2cc(NS(=O)(=O)c3ccc(C)cc3)ccc2OC[C@@H](C)N(C(=O)NC(C)C)C[C@@H]1C | / | / | / | / | -3.6 | /
Cc1ccccc1Cn1ccc(NC(=O)c2cc3ncc(Br)cn3n2)n1 | 0.2 | 4.7 | -3.0 | -0.8 | -15.1 | -9.5
COc1ccc(NC(=O)c2cc(C)on2)cc1 | 34.0* | 3.6 | 16.3 | 16.0 | 37.6 | 75.3
Cc1ccc(S(=O)(=O)Nc2ccc3c(c2)C(=O)N([C@H](C)CO)C[C@H](C)[C@H](CN(C)Cc2ccc(C(F)(F)F)cc2)OCCCC[C@H](C)O3)cc1 | / | / | / | / | -3.7 | /
COc1ccc(S(=O)(=O)N(C)C[C@H]2Oc3ccc(NC(=O)Nc4ccc(C(F)(F)F)cc4)cc3CC(=O)N([C@@H](C)CO)C[C@@H]2C)cc1 | / | / | / | / | 1.5 | /
COc1cc(NC(=O)c2cc3nc(C)cc(C)n3n2)c(OC)cc1Cl | / | 5.8 | 32.1 | 20.0 | 52.2* | 99.9*
CC(=O)c1cccc(OCc2cc(C(=O)N3C[C@@H](C)O[C@@H](C)C3)no2)c1 | 21.3 | 4.3 | 15.2 | 14.8 | 64.9* | 68.8
O=C(c1ccccc1)c1cc2ccccc2o1 | 11.5 | 4.1 | 54.2* | 30.6 | 48.6* | 108.4*
CCCS(=O)(=O)c1cnc(C2COc3ccccc3O2)nc1N (stereo not given) | -8.6 | -6.5 | -83.2 | -80.1* | -85.7 | -69.8
